The record followed here is PubChem BioAssay (NCATS).

Results filed as inconclusive are left out. Unmarked numbers belong to inactive results. Calls of active or inactive are those of the source. The call rests on the fitted dose curve; in most records, active means well fitted inhibition curve with a large enough effect; inconclusive means small, poorly fitted or top-dose-only effect; inactive means flat fitted curve, though single readings scatter. Where a SMILES comes first, the peptide text is derived from it. [ ]: non-standard residue; d: D form. dPhe(4-Cl) = N[C@H](Cc1ccc(Cl)cc1)C(=O)O; d2Nal = N[C@H](Cc1ccc2ccccc2c1)C(=O)O; dCit = NC(=O)NCCC[C@@H](N)C(=O)O; d3Pal = N[C@H](Cc1cccnc1)C(=O)O

The test system of one test is CRL-7250. Kind of test: Cytotoxic Profiling of Annotated Libraries Using Quantitative High-Throughput Screening (AID 1296008). Further: potency means the concentration at half of the fitted maximal effect. On max response: on the % scale 0 is the no-effect control and ±100 the full control effect. Particulars: Five cell lines viability, CellTiter-Glo ATP luminescence, 48-72 h; max response: active compounds read low. An outline of the steps: (§1)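 Cells exposed to compounds for 48 or 72 hr at 37 degrees Celsius. Viability read as ATP-coupled luminescence with CellTiter-Glo after 10 min at room temperature.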

In a further test the test system is HEK293. The description is as above. Particulars: Five cell lines viability, CellTiter-Glo ATP luminescence, 48-72 h; max response: active compounds read low. In a few lines: as §1
(In ATP-based viability assays light output follows the ATP content of the culture.)

The next test has as its system KB-3-1. Described as above. Particulars: Five cell lines viability, CellTiter-Glo ATP luminescence, 48-72 h; max response: active compounds read low. An outline of the steps:
as §1

The next test deals with NIH3T3. The description is as above. Particulars: Five cell lines viability, CellTiter-Glo ATP luminescence, 48-72 h; max response: active compounds read low. In a few lines: as §1
The next test concerns HEK293T. Kind of test: qHTS assay to identify novel small-molecules to repurpose for Merkel cell carcinoma treatment (AID 1296009). Particulars: MCC and control cell lines, CellTiter-Glo viability, 72 h; at 44.8 µM (top of the series) unless noted. In a few lines: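 CellTiter-Glo luminescence after 72 hr compound exposure at 37 degree celsius gave cell viability. Libraries NPC and MIPE were run as 8- and 11-point dose responses; RLUs normalized to DMSO (negative) and no-cell (cytotoxicity) controls.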
Background: In qHTS, concentration-response curves come from the screen itself.

A further test has as its system HaCat. Kind of test: Cytotoxic Profiling of Annotated Libraries Using Quantitative High-Throughput Screening (AID 1296008). Further: potency means the concentration at half of the fitted maximal effect. On max response: on the % scale 0 is the no-effect control and ±100 the full control effect. Particulars: Five cell lines viability, CellTiter-Glo ATP luminescence, 48-72 h; max response: active compounds read low. An outline of the steps:
as §1
Further: nearly all actives have a fitted effect of over 60% in size.

Turning to `O=S(=O)(Nc1ccccn1)c1ccc(N=Cc2c(O)[nH]c3ccc4ncsc4c23)cc1`, the result in the test with CRL-7250 and in the test on NIH3T3 was inactive. The values for the max response in the test with HEK293 and with KB-3-1 were -3.48% and -4.18%, respectively.
As for `COc1cc2ncnc(Nc3ccc(O)cc3)c2cc1OC`, in the test on CRL-7250, the compound was classed as inactive. In addition, the results for the max response with HEK293, in the test with KB-3-1 and in the test with NIH3T3 were -8.09%, 3.01% and 2.24%, respectively.
For the compound `CN(C)CCn1cc(S(=O)(=O)c2cccc(F)c2)c2cccnc21`, the call in the test on HEK293T was inactive.
On the same count and under the same terms, then `CCc1c(C)nc2c(-c3cnn(-c4cc(CO)ccn4)c3)c[nH]n2c1=O`, with “inactive”.
With `CC(=O)N[C@H](Cc1ccc2ccccc2c1)C(=O)N[C@H](Cc1ccc(Cl)cc1)C(=O)N[C@H](Cc1cccnc1)C(=O)N[C@@H](CO)C(=O)N[C@@H](Cc1ccc(O)cc1)C(=O)N[C@H](CCCNC(N)=O)C(=O)N[C@@H](CC(C)C)C(=O)N[C@@H](CCCN=C(N)N)C(=O)N1CCC[C@H]1C(=O)N[C@H](C)C(N)=O` (Ac-[d2Nal][dPhe(4-Cl)][d3Pal]SY[dCit]LRP[dA]-NH2), the max response with CRL-7250 is -7.92%; in the test with HaCat, -5.33%; in the test with KB-3-1 it was 9.13%; in the test with NIH3T3, 4.07%.
In the case of `COC(=O)C1=CO[C@@H](O)C2C(CO)=CCC12` (some centres undefined), the max response in the test on CRL-7250 is -9.24%; in the test on HaCat it was -12%; in the test with KB-3-1 it was -1.48%; in the test with NIH3T3, -2.89%.
For `CC1C=CC2CCCCC2C1CCC1CC(O)CC(=O)O1` (centres undefined), the max response in the test on CRL-7250 is -5.84%; with KB-3-1, 3.85%; in the test with NIH3T3 it was -16%. Also, the outcome in the test on HEK293 and in the test on HEK293T was inactive.
With `Cc1csc(NC(=O)c2ccc(COc3cccc(Cl)c3)o2)n1`, the max response in the test with CRL-7250 is -4.74%; in the test with HaCat, 2.26%; in the test with KB-3-1, -1.89%.
As to `CC1=C(C(=O)O)/C(=C\CO[C@@H]2O[C@H](CO)[C@@H](O)[C@H](O)[C@H]2O)C(OC(=O)/C=C\c2ccc(O)cc2)C1` (some centres undefined), the max response was 3.65% with CRL-7250 and -21.6% in the test on NIH3T3. Moreover, the compound was classed as inactive with HEK293 and in the test with KB-3-1. The outcome in the test on HEK293T is “inactive [at 17.4 µM]”.
Consider `C=C1CCC2C(C)(COC(C)=O)CCCC2(C)C1CCC(C)CC(=O)O` (centres undefined), for which the results for the max response in the test with CRL-7250 and with KB-3-1 were -3% and 8.96%, respectively. Further, the compound was called inactive with HEK293, in the test on NIH3T3 and with HEK293T.
For `CC1CC2OC3(OC2C(C)(C)O)C1C1(C)CCC24CC25CCC(O[C@@H]2OC[C@@H](O)[C@H](O)[C@H]2O)C(C)(C)C5CC=C4C1(C)C3O` (some centres undefined), the max response in the test with CRL-7250 is -7.03%; in the test on KB-3-1, 5.34%; in the test with NIH3T3, 0.0478%. Besides, the compound was called inactive in the test with HEK293. Moreover, the outcome with HEK293T was “inactive [at 17.4 µM]”.
With `CC(C)(O)c1ccc2c(c1)C(O)C[C@H]1[C@](C)(C(=O)O)CCC[C@]21C` (some centres undefined), the values for the max response with CRL-7250, with HaCat and in the test with NIH3T3 were 1.1%, -7.52% and 4.86%, respectively. Also, in the test with KB-3-1, the outcome was inactive.
For the compound `COC(=O)[C@@H](O)[C@H]1[C@@]2(C)CC3(O)[C@@H](C(=O)[C@H]2O)[C@]24O[C@]25CC(=O)O[C@@H](c2ccoc2)[C@]5(C)CCC4[C@]13C` (some centres undefined), the result in the test with CRL-7250 was inactive. The results for the max response in the test on HaCat, with KB-3-1 and in the test with NIH3T3 were 4.1%, 7.49% and -5.38%, respectively.
As for `C[C@@H]1CCC/C=C/[C@H]2CC(=O)C[C@@H]2[C@@H](O)/C=C/C(=O)O1`, the max response is -3.74% in the test on CRL-7250, -12.2% with HaCat, 8.18% with KB-3-1 and -2.1% in the test with NIH3T3.
`C[C@H](Nc1ncnc2nc[nH]c12)c1cc2ccc(F)cc2nc1-c1ccccn1`: the max response in the test with CRL-7250 was -2.06%; with NIH3T3 it was -0.749%. Also, the call in the test on HEK293, with KB-3-1 and in the test with HEK293T was inactive.
On to `COc1c/c(=C2\C=c3ccccc3=N2)[nH]/c1=C\c1[nH]c(C)cc1C`, for which the Potency in the test with CRL-7250 was 1840 nM (active); in the test on HaCat, 4110 nM (active); in the test on KB-3-1 it was 2310 nM (active); with NIH3T3 it was 6510 nM (active).
With `Cc1cc(C(=O)N2CCCCc3ccccc32)ccc1CNC(=O)N1CCC[C@H]1C(=O)N(C)C`, the max response with CRL-7250 was -2.89%; in the test on HaCat, -11%; in the test with KB-3-1 it was 4.93%; in the test with NIH3T3, 3.28%.
Regarding `O=C(O)CC(=O)OC[C@H]1O[C@@H](Oc2ccc3c(c2)OC[C@H]2c4cc5c(cc4O[C@@H]32)OCO5)[C@H](O)[C@@H](O)[C@@H]1O`, the results for the max response with CRL-7250, in the test on KB-3-1 and in the test with NIH3T3 were -24.1%, -2.44% and -8.59%, respectively. The outcome with HEK293 was inactive. Further, in the test on HEK293T, the outcome is “inactive [at 17.4 µM]”.
With `OC1CCC(Nc2ncc3nc(Nc4c(F)cc(F)cc4F)n([C@H]4CCOC4)c3n2)CC1` (some centres undefined), the max response is -2.71% in the test on CRL-7250 and 3.11% with NIH3T3. Moreover, the compound was classed as inactive in the test with HEK293, with KB-3-1 and in the test with HEK293T.
As for `CCn1c(=O)c(-c2ccn[nH]2)cc2c(C)nc(N)nc21`, the Potency with CRL-7250 was 2310 nM (active); in the test on HaCat it was 2590 nM (active); with KB-3-1 it was 7310 nM (active); with NIH3T3 it was 1840 nM (active).
For `CC1OC(OC2C(CO)OC(OCC3OC(OC(=O)C45CCC(C)(C)CC4C4=CCC6C7(C)CCC(OC8OC(CO)C(O)C(OC9OC(CO)C(O)C(O)C9O)C8O)C(C)(C)C7CCC6(C)C4(C)CC5)C(O)C(O)C3O)C(O)C2O)C(O)C(O)C1OC1OC(CO)C(O)C(O)C1O` (centres undefined), the max response was -0.747% in the test on CRL-7250, -8.62% in the test on HaCat, -0.0406% in the test on KB-3-1 and -0.84% in the test with NIH3T3.
